“And” between values parts separate entries of the source, which are not always exact repeats. Equal entries are not always repeated. For some assays here: Measured potencies and affinities stand elsewhere. The source made the active and inactive calls. Cut-off read from the data, not from the text of the source, unless noted: active = parasite load remaining mostly below about 12% (no sharp cut-off); inactive = mostly above about 10%.
What was measured:
[1] = blockers of polyQ-driven CASP3 activation – cell-based (AID 1583); conditions: polyglutamine-induced caspase-3 activation, cell assay; stronger effect = higher value;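 tested at 10 µM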
[2] = yeast 75Q aggregation reduction – 75Q-TubU reporter (AID 1593); conditions: Yeast 75Q polyglutamine aggregation reporter
[3] = restoration of touch response, mutant HTT neurons – whole organism, C. elegans mechanosensory neurons, N-terminal huntingtin (AID 1599); conditions: C. elegans polyQ-huntingtin mechanosensory neurons, stronger effect = higher value
[4] = blockers of cytochrome c efflux from mitochondria – biochemical, purified mitochondria (AID 1603); conditions: stronger effect = lower value;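 note: mouse liver mitochondria challenged with calcium chloride; signal normalized to the plate average as 100%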
[5] = polyglutamine aggregate formation blockers (AID 1604); conditions: polyglutamine-induced protein aggregation inhibition assay; stronger effect = higher value; tested at 2.5 µM
[6] = glutamate transport activators, MN-1 cells, MN-1 cell line (AID 1612); conditions: MN-1 motor neuron cells, stronger effect = higher value;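 note: tested at 1 µM final; 0% = mean of DMSO vehicle wells on each plate; positive means more glutamate uptake than control and negative means less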
[7] = GFP-Q80 aggregate reduction, neuronal-like cells, cell-based, NGF-treated PC12, GFPQ80 (AID 1614); conditions: PC12 NGF-treated GFP-polyQ80 inclusion reduction;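 note: lower means fewer inclusions and 0 means no inclusions at all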
[8] = 75Q-TubH aggregate inhibition, S. cerevisiae, yeast (AID 1616); conditions: S. cerevisiae 75Q-TubH polyglutamine aggregation suppression; stronger effect = higher value
[9] = P. berghei load reduction in hepatocytes – cell-based, HepG2, luciferase luminescence, HepG2 viability, primary screen (AID 624349);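 note: 100% = mean of DMSO negative control wells on the same plate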; conditions: P. berghei liver stage in HepG2, luciferase luminescence, concentration not given here; parasite load remaining: stronger effect = lower value; viability: measured here: HepG2 viability without parasites
[10] = EMT-state selective cytotoxicity in co-culture – imaging, PC-3E GFP, TEM4-18 mCherry, primary screen (AID 1345086;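 active = compounds killing one labelled cell type while sparing the other, by normalised counts and ratio limits, not self-fluorescent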;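 for all read-outs here: cells exposed to compound for 72 h before imaging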;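 for red/green cell ratio (normalised): normalised mesenchymal count divided by normalised epithelial count so high means epithelial killing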); conditions: PC-3E GFP / TEM4-18 mCherry co-culture, imaging cell counts, at 1 µM; for red/green cell ratio (normalised): actives lie on both sides, counts scaled to control wells, 1 = unselective
[11] = viability loss with induced miR-34 in A549 – imaging, A549 dox-inducible miR-34, nuclei and caspase counts, primary screen (AID 1347080;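 active = compounds whose cell count with miR-34 switched on is under 0.7 times the count with it off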); conditions: A549 miR-34 inducible, Hoechst nuclei count, 48 h
[12] = galactose survival enhancers in mitochondrial complex I cybrids – cell-based, galactose medium, ATP luminescence, primary screen (AID 1645843;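 active = z-score of at least 1.8 in each of two replicates, scored against plate mean and spread of sample wells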;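 note: positive z means more ATP and so rescue of galactose-driven cybrid death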); conditions: complex I mutant cybrid cells, 72 h, stronger effect = higher value
[13] = measured here: epithelial PC-3E GFP cell survival
[14] = measured here: mesenchymal TEM4-18 mCherry cell survival
[15] = stronger effect = lower value, cell number ratio, induced over uninduced
[16] = measured here: relative caspase fold change +Dox/-Dox
[17] = measured here: total cells with miR-34 induction, stronger effect = lower value
[18] = measured here: total cells without miR-34 induction

| Structure (SMILES) | inhibition [1] | score [2] | rescue above control [3] | cytochrome c release ratio [4] | inhibition of aggregation [5] | glutamate uptake change [6] | inclusion score [7] | aggregation suppression score [8] | parasite load remaining [9] | viability [9] | red/green cell ratio (normalised) [10] | normalised cell number [10, 13] | normalised cell number [10, 14] | fold change [11, 15] | fold change [11, 16] | cell count [11, 17] | cell count [11, 18] | z-score [12] |
| --- | --- | --- | --- | --- | --- | --- | --- | --- | --- | --- | --- | --- | --- | --- | --- | --- | --- | --- |
| NCC[C@@H](O)C(=O)N[C@@H]1C[C@H](N)[C@@H](O[C@H]2O[C@H](CN)[C@@H](O)[C@H](O)[C@H]2O)[C@H](O)[C@H]1O[C@H]1O[C@H](CO)[C@@H](O)[C@H](N)C1O (some centres not stated) | -41.9% | 1.11 | -4.05 | 0.95 | 36.6% | 9.38% | 2 | 1.24 | 115% (inactive) and 70.5% (inactive) | 74.2% and 95.8% | 1 (inactive) | 1.2 | 1.2 | 0.885 (inactive) | 0.583 | 10600 | 11900 |  |
| C[N+]1(C)C2CC[C@H]1CC(OC(=O)C(O)c1ccccc1)C2 (some centres not stated) | 5.29% | 1.53 | 12.1 | 0.9 | 65.1% | -16.5% | 2 | 1.36 | 95.8% (inactive) and 69.2% (inactive) | 75.7% and 100% | 0.83 (inactive) | 1.16 | 0.97 | 0.874 (inactive) | 1.28 | 10300 | 11800 |  |
| CC12CCC3C(=CCc4cc(O)ccc43)C1CCC2=O (configuration not stated) | -18.1% | 0.86 | 0.8 | 0.66 | 84.7% | 1.39% |  | 0.518 | 112% (inactive) and 14% (inactive) | 72.6% and 110% | 1.28 (inactive) | 1.14 | 1.45 | 0.897 (inactive) | 0.851 | 11100 | 12400 |  |
| CC(=O)[C@H]1CCC2C3C[C@H](C)C4=CC(=O)CC[C@]4(C)C3[C@@H](O)C[C@@]21C (some centres not stated) | -9.54% | 0.84 | 5.72 | 0.58 | 53.9% | 24.3% |  | 0.683 | 75.8% (inactive) and 64.6% (inactive) | 70.5% and 91.2% | 1.01 (inactive) | 1.12 | 1.13 | 0.946 (inactive) | 2.37 | 8730 | 9220 |  |
| C[C@]12C=CC(=O)C=C1CCC1C2C(=O)C[C@@]2(C)C1CC[C@]2(O)C(=O)CO (some centres not stated) | 10.6% | 1.16 | 5.79 | 0.79 | -17.6% | -8.9% | 2 | 1.29 | 71.9% (inactive) and 35.5% (inactive) | 73% and 91% | 1.16 (inactive) | 0.94 | 1.1 | 0.854 (inactive) | 2.55 | 10500 | 12300 |  |
| O=c1[nH]c(=O)n(C2C[C@@H](O)[C@@H](CO)O2)cc1F (some centres not stated) | -9.47% | 1.23 | -12.2 | 0.97 | 28.2% | 1.59% | 2 | 1.24 | 79.5% (inactive) and 36% (inactive) | 108% | 0.79 (inactive) | 0.79 | 0.62 | 1.13 (inactive) | 1.5 | 4220 | 3730 |  |
| C#C[C@]1(O)CCC2C3CCC4=Cc5oncc5C[C@]4(C)C3CC[C@@]21C (some centres not stated) | 10.9% | 1.04 | 5.61 | 1.19 | 69.1% | -6.15% |  | 0.874 | 83.8% (inactive) and 19.9% (inactive) | 69% and 89.7% | 1.05 (inactive) | 1.19 | 1.26 | 0.952 (inactive) | 2.2 | 9590 | 10100 |  |
| CN1CCN(CCC=C2c3ccccc3Sc3ccc(S(=O)(=O)N(C)C)cc32)CC1 | 35.1% | 0.75 | 18.8 | 2.01 | 76% | -21.1% |  | 0.481 | 192% (inactive) and 47.1% (inactive) | 71.3% and 85.4% | 1.07 (inactive) | 0.83 | 0.89 | 0.878 (inactive) | 3.25 | 9700 | 11100 |  |
| C[C@]12CCC3c4ccc(OS(=O)(=O)O)cc4CCC3C1CCC2=O (some centres not stated) |  |  |  |  |  |  |  |  | 45.1% (inactive) | 102% | 0.91 (inactive) | 0.94 | 0.86 | 0.918 (inactive) and 0.865 (inactive) | 1.03 and 4.55 | 9150 and 11800 | 9970 and 13700 | 0.9 (inactive) |
| C[C@]12CCC(=O)C=C1CCC1C2C(=O)C[C@@]2(C)C1CC[C@]2(O)C(=O)CO (some centres not stated) |  |  |  |  |  |  |  |  |  |  | 0.7 (inactive) | 1.3 | 0.91 | 0.915 (inactive) | 1.12 | 9120 | 9960 | 0.345 (inactive) |
| CC1(C)C2CC[C@]3(C)C(C(=O)C=C4[C@@H]5C[C@@](C)(C(=O)O)CC[C@]5(C)CC[C@]43C)[C@@]2(C)CC[C@@H]1OC(=O)CCC(=O)O (some centres not stated) | 59.3% | 2.57 | -3.48 | 3.47 | 66.7% | -2.75% |  | 1.68 | 124% (inactive) and 24.9% (inactive) | 99.6% and 85.2% | 0.99 (inactive) | 1.01 | 1 | 0.887 (inactive) | 2.9 | 10800 | 12200 |  |
| CC(=O)[C@H]1CCC2C3CCC4=CC(=O)CC[C@]4(C)C3CC[C@@]21C (some centres not stated) | 41.6% | 0.59 | 3.59 | 1.24 | 84.5% | -1.48% |  | 0.333 | 49.3% (inactive) and 27.2% (inactive) | 66.1% and 99.4% | 0.96 (inactive) | 1.15 | 1.11 | 0.856 (inactive) | 1.4 | 9840 | 11500 |  |
